Targets with a hit are over-represented here; the source holds about 7,900 in all. About 0.6% of all pairs of compound and target were hits. Values without a mark were called inactive.

Chain of UniProt O15118 (O15118 whole entry, looked up): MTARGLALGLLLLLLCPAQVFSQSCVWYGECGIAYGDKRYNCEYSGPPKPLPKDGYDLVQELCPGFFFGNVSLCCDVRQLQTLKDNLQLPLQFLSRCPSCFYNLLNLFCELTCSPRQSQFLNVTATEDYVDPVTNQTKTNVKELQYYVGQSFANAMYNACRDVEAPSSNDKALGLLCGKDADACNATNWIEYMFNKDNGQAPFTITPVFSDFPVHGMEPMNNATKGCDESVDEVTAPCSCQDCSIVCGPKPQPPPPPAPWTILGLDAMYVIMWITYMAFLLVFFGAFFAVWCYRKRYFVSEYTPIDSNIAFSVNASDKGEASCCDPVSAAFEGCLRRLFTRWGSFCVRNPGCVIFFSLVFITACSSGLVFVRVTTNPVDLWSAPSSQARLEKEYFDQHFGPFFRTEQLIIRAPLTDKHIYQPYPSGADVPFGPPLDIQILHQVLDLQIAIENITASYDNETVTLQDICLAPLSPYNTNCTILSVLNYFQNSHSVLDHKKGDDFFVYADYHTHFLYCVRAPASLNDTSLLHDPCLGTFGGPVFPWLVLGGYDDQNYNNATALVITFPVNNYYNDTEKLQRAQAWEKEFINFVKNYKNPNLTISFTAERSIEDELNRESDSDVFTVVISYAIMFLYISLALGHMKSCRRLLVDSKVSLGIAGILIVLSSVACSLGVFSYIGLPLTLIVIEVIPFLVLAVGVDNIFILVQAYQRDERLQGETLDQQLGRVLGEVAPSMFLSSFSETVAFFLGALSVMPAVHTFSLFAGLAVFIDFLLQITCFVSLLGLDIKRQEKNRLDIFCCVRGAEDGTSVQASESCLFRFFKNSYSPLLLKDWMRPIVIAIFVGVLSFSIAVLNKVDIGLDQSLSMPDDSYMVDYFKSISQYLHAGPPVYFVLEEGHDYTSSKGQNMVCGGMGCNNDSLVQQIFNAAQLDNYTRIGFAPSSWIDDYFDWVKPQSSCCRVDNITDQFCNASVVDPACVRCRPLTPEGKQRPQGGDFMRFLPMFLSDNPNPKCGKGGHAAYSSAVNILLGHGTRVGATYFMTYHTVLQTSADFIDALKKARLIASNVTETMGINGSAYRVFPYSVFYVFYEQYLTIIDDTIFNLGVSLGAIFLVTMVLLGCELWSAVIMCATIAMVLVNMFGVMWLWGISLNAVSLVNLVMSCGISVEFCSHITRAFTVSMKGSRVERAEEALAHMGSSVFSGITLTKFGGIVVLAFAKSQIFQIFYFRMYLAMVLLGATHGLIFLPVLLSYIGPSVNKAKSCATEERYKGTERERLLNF
Chain of UniProt Q96D46 (Q96D46 whole entry, looked up): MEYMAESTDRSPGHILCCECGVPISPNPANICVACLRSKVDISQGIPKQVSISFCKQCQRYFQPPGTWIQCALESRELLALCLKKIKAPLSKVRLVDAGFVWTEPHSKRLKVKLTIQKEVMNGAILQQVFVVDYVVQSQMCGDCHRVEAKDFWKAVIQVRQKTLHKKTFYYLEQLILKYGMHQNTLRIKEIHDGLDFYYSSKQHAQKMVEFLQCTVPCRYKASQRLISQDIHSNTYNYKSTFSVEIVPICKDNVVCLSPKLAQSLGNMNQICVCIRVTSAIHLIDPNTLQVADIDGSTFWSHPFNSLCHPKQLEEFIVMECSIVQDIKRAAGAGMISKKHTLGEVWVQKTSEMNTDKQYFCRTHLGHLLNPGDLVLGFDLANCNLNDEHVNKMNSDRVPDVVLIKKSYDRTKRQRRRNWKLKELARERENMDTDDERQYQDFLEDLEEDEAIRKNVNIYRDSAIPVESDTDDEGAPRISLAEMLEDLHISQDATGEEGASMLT
Chain of UniProt Q96PU5 (Q96PU5 whole entry, looked up): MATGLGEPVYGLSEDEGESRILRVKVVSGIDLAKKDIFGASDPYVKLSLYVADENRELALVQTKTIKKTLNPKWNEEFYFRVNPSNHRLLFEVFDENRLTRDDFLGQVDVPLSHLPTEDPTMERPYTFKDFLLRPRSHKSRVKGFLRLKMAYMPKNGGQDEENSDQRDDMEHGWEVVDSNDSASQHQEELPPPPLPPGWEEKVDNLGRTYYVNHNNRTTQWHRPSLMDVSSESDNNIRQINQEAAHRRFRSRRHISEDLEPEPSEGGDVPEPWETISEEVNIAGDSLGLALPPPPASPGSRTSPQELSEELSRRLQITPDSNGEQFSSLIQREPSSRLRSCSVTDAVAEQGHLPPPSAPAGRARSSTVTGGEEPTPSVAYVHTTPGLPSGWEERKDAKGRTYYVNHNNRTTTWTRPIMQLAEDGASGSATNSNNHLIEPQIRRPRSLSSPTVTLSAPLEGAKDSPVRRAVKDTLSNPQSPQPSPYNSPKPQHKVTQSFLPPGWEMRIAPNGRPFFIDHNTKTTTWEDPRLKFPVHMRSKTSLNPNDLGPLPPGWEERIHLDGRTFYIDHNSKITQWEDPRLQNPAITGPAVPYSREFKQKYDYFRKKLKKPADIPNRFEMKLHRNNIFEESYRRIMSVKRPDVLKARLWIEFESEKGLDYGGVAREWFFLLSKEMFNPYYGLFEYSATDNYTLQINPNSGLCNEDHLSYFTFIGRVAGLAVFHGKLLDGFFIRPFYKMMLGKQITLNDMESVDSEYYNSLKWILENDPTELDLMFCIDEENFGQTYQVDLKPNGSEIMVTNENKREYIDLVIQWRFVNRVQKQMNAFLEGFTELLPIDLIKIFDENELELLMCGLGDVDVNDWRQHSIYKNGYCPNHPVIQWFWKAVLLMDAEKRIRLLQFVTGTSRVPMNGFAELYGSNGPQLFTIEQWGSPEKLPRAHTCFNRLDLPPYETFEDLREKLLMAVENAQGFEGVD
Chain of UniProt Q8WV92 (Q8WV92 whole entry, looked up): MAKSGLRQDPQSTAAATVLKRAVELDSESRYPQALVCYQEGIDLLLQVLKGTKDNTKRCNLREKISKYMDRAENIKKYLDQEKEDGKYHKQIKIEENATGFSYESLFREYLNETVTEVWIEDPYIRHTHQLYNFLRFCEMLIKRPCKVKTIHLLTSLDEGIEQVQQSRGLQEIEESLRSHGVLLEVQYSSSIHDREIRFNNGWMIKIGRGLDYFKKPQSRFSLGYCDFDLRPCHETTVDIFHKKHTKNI
Chain of UniProt O43847 (O43847 whole entry, looked up): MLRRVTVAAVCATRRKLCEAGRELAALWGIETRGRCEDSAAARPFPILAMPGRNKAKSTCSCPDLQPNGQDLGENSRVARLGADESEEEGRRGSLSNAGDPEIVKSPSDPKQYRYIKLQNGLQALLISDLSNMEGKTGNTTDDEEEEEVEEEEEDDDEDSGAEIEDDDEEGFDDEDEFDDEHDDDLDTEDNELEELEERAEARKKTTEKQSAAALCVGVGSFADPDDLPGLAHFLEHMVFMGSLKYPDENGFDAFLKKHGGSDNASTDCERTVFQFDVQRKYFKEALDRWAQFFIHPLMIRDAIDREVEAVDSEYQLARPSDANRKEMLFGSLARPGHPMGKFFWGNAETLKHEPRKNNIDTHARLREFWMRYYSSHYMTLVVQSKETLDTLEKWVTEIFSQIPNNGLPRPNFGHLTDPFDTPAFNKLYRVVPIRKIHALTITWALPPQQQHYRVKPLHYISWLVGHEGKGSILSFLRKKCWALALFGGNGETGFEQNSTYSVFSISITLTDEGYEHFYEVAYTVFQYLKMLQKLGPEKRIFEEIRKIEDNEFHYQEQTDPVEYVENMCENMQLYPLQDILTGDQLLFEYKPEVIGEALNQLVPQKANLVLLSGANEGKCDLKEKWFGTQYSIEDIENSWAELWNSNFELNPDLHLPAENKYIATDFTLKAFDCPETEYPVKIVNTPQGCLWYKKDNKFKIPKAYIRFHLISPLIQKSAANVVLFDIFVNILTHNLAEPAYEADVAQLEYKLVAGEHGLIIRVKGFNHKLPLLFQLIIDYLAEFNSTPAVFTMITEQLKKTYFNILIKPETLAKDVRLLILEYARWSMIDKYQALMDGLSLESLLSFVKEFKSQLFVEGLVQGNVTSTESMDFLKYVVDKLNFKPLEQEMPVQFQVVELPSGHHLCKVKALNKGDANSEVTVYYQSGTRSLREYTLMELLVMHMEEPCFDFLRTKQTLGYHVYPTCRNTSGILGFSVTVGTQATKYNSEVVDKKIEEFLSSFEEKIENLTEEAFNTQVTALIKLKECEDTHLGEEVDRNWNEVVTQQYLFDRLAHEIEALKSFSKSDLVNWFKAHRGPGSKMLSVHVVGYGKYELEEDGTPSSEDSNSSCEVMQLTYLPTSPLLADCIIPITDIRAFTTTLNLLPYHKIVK
Chain of UniProt Q96I59 (Q96I59 whole entry, looked up): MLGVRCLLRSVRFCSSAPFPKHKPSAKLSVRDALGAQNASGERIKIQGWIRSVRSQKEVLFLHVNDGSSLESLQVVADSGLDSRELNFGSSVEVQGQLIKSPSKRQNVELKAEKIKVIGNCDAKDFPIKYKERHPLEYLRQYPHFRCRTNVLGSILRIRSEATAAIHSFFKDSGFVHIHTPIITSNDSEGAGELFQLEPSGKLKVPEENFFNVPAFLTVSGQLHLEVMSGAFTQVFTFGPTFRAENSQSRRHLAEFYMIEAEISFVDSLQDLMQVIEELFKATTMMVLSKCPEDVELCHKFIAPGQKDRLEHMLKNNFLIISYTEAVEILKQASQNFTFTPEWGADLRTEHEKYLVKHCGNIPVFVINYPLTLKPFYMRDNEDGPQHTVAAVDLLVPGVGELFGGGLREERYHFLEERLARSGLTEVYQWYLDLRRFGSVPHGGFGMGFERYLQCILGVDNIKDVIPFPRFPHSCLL
Chain of UniProt Q96MF7 (Q96MF7 whole entry, looked up): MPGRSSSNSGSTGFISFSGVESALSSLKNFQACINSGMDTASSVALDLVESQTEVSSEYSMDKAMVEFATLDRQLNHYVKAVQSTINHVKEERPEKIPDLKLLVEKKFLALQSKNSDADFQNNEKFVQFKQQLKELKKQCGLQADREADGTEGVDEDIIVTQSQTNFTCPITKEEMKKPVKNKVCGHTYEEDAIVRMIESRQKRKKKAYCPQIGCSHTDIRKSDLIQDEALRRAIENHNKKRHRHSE
Chain of UniProt O00483 (O00483 whole entry, looked up): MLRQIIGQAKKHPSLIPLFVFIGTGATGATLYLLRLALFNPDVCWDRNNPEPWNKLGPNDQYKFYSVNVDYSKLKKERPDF

Compound in the first test: C1=CC=C(C=C1)C2=NC(=C(N2)C3=CC=NC=C3)C4=CC(=C(C=C4)Cl)O
The test can be described thus: log2 fold change, soluble protein after heating vs DMSO (PISA); higher = thermal stabilisation; K562 cells, 10 uM, 30 min; active = over 0.2 and 3.5 SD of the protein, either way, in both replicates (recomputed). An outline of the steps:
(§1)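 K562 cells at 2×10^6 cells/mL were exposed to 10 μM compound for 30 min, then aliquots were heated for 3 min across 48°C-58°C, pooled, and extracted in PBS containing 0.5% NP-40 at 4°C. The supernatant after 21,000xg for 90 min was taken as soluble protein and measured by TMTpro 16plex LC-MS/MS with channel sums equalised. Thermal stability is reported relative to control samples, with values from duplicates. Fold changes are given on a log2 scale.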
MNAT1 (UniProt P51948): the log2 fold change is 0.002.

With NUDT1 (UniProt P36639), the log2 fold change is 0.055.

Turning to OGFR (UniProt Q9NZT2), the log2 fold change was 0.027.

Turning to MT-ND4 (UniProt P03905), the log2 fold change was -0.009.

Turning to MTFR1L (UniProt Q9H019), the log2 fold change is 0.077.

Turning to MRPS15 (UniProt P82914), the log2 fold change was 0.021.

Turning to NCAPG (UniProt Q9BPX3), the log2 fold change is 0.027.

On to MITD1 (UniProt Q8WV92), for which the log2 fold change was -0.015.

Regarding NPC1 (UniProt O15118), the log2 fold change was 0.011.

MRPS12 (UniProt O15235): the log2 fold change was 0.099.

In the case of MORC3 (UniProt Q14149), the log2 fold change is 0.012.

In the case of NRDC isoform 2 (UniProt O43847), the log2 fold change was 0.027.

On to NARS2 (UniProt Q96I59), for which the log2 fold change is 0.053.

In the case of MSTO1 (UniProt Q9BUK6), the log2 fold change is 0.038.

Turning to NECTIN2 (UniProt Q92692), the log2 fold change is -0.04.

For the target NEDD4L (UniProt Q96PU5), the log2 fold change was 0.146.

With NA, A0A0B4J2A0, the log2 fold change is 0.108.

Consider NUCKS1 (UniProt Q9H1E3), for which the log2 fold change is -0.089.

For the target MRPS9 (UniProt P82933), the log2 fold change was 0.023.

For the target NFYC (UniProt Q13952), the log2 fold change was 0.007.

Turning to MTMR14 (UniProt Q8NCE2), the log2 fold change was -0.038.

On to NSMCE2 (UniProt Q96MF7), for which the log2 fold change was 0.04.

In the case of NOP53 (UniProt Q9NZM5), the log2 fold change was -0.147.

For MRPL47 (UniProt Q9HD33), the log2 fold change is -0.012.

As for MRPL50 (UniProt Q8N5N7), the log2 fold change is 0.312.

For the target NDUFA4 (UniProt O00483), the log2 fold change is 0.038.

For NDUFS4 (UniProt O43181), the log2 fold change is -0.104.

For the target MRPS16 (UniProt Q9Y3D3), the log2 fold change is 0.117.

As to NAP1L1 (UniProt P55209), the log2 fold change is 0.026.

Take OXA1L (UniProt Q15070): the log2 fold change is 0.006.

On to MSH6 (UniProt P52701), for which the log2 fold change is 0.102.

Turning to NMD3 (UniProt Q96D46), the log2 fold change is 0.05.

In the case of NDUFS8 (UniProt O00217), the log2 fold change is 0.029.

In the case of NOP2 isoform 4 (UniProt P46087), the log2 fold change was -0.255.

Regarding NEU1 (UniProt Q99519), the log2 fold change was -0.018.

As for MRPS31 (UniProt Q92665), the log2 fold change was 0.048.

As for NCAPD2 (UniProt Q15021), the log2 fold change is 0.013.

MLX (UniProt Q9UH92): the log2 fold change was -0.041.

Turning to NFE2 (UniProt Q16621), the log2 fold change was -0.012.

Compound in a further test: C1=CC=C2C(=C1)C3=NNC4=CC=CC(=C43)C2=O
The test is described as above. The method in brief: as §1
For MNAT1 (UniProt P51948), the log2 fold change was -0.002.

Turning to NUDT1 (UniProt P36639), the log2 fold change is 0.187.

Take OGFR (UniProt Q9NZT2): the log2 fold change is -0.085.

In the case of MT-ND4 (UniProt P03905), the log2 fold change was 0.078.

With MTFR1L (UniProt Q9H019), the log2 fold change is 0.13.

Turning to MRPS15 (UniProt P82914), the log2 fold change is 0.106.

Take NCAPG (UniProt Q9BPX3): the log2 fold change is 0.043.

In the case of MITD1 (UniProt Q8WV92), the log2 fold change is 0.101.

Turning to NPC1 (UniProt O15118), the log2 fold change is -0.027.

For MRPS12 (UniProt O15235), the log2 fold change is 0.165.

Consider MORC3 (UniProt Q14149), for which the log2 fold change was 0.014.

As for NRDC isoform 2 (UniProt O43847), the log2 fold change is 0.057.

Turning to NARS2 (UniProt Q96I59), the log2 fold change is 0.017.

On to MSTO1 (UniProt Q9BUK6), for which the log2 fold change is 0.043.

For NECTIN2 (UniProt Q92692), the log2 fold change is -0.041.

On to NEDD4L (UniProt Q96PU5), for which the log2 fold change is 0.019.

With NA, A0A0B4J2A0, the log2 fold change is 0.026.

Take NUCKS1 (UniProt Q9H1E3): the log2 fold change was 0.033.

As to MRPS9 (UniProt P82933), the log2 fold change was 0.043.

As to NFYC (UniProt Q13952), the log2 fold change is 0.01.

On to MTMR14 (UniProt Q8NCE2), for which the log2 fold change is -0.05.

With NSMCE2 (UniProt Q96MF7), the log2 fold change was -0.058.

Take NOP53 (UniProt Q9NZM5): the log2 fold change was -0.121.

Turning to MRPL47 (UniProt Q9HD33), the log2 fold change was 0.094.

With MRPL50 (UniProt Q8N5N7), the log2 fold change was 0.072.

For NDUFA4 (UniProt O00483), the log2 fold change is 0.011.

As for NDUFS4 (UniProt O43181), the log2 fold change was -0.081.

As to MRPS16 (UniProt Q9Y3D3), the log2 fold change is 0.044.

For the target NAP1L1 (UniProt P55209), the log2 fold change is -0.018.

As for OXA1L (UniProt Q15070), the log2 fold change is -0.029.

In the case of MSH6 (UniProt P52701), the log2 fold change is 0.137.

On to NMD3 (UniProt Q96D46), for which the log2 fold change is 0.013.

As to NDUFS8 (UniProt O00217), the log2 fold change is 0.007.

NOP2 isoform 4 (UniProt P46087): the log2 fold change was 0.078.

As for NEU1 (UniProt Q99519), the log2 fold change was -0.011.

As for MRPS31 (UniProt Q92665), the log2 fold change is 0.064.

For the target NCAPD2 (UniProt Q15021), the log2 fold change is 0.022.

Take MLX (UniProt Q9UH92): the log2 fold change was -0.076.

As to NFE2 (UniProt Q16621), the log2 fold change was -0.009.

These data come from the supplement of paper PMC10849652.
